The target in the first assay is T1, ETV7 (Homo sapiens, UniProt Q9Y603 1-341).
T1 sequence: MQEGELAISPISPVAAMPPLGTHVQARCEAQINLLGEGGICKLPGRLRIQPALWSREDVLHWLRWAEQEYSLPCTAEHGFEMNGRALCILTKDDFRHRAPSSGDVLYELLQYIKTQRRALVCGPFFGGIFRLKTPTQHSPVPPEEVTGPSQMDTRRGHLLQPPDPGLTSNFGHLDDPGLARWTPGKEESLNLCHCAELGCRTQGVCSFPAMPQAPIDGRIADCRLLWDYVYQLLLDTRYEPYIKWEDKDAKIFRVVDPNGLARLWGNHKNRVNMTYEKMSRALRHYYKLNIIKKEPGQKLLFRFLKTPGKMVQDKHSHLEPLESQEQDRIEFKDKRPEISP
Briefly: DAPPL (digital affinity profiling via proximity ligation, sequencing); 10 mM Tris-HCl pH 7.5, 50 mM NaCl, 1 mM DTT, 4% glycerol, room temperature, 30 min; GST-TFs on glutathione beads, 16-mer random dsDNA library, 0.1% formaldehyde crosslink after washing; high values mean tight binding. As to conditions: protein: recombinant; tags: N-terminal GST; dsDNA, one strand shown. The method in brief:
(§1)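 Sequencing on an Illumina NextSeq500 followed washing, crosslinking with 0.1% formaldehyde, proximity ligation (BsaI/T4 ligase, 1 h, 37 °C) and PCR amplification of pools that had been incubated for 30 min at room temperature with 200 nmole of a random double-stranded 16-mer DNA library in Tris/NaCl/DTT/glycerol buffer. Each pool held DNA-barcoded human transcription factors, expressed in yeast as GST fusions and captured on glutathione beads, plus a tag-only sample. Binding signal is a hexamer's read frequency for a factor divided by its frequency in the tag-only sample.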
Turning to CGCTCC, the binding signal is 1.18 fold enrichment (6-mer frequency, TF over GST control).
As for GCTGTA, the binding signal was 1.09 fold enrichment (6-mer frequency, TF over GST control).
For TGCCTG, the binding signal was 1.17 fold enrichment (6-mer frequency, TF over GST control).
With CCGGCA, the binding signal was 1.27 fold enrichment (6-mer frequency, TF over GST control).
For ACCTTC, the binding signal was 1.79 fold enrichment (6-mer frequency, TF over GST control).
Still for that read-out and setting: next, TGATCC: 1.12 fold enrichment (6-mer frequency, TF over GST control); CCGACG: 1.34 fold enrichment (6-mer frequency, TF over GST control).
The same measure, in the same setting: next, TGCCTT: 1.28 fold enrichment (6-mer frequency, TF over GST control); AGATGA: 1.15 fold enrichment (6-mer frequency, TF over GST control).
ACTTGG: the binding signal was 1.2 fold enrichment (6-mer frequency, TF over GST control).
On the same count and under the same terms, next, CCACGA: 1.17 fold enrichment (6-mer frequency, TF over GST control); ACTCCA: 1.18 fold enrichment (6-mer frequency, TF over GST control).
Take CAACCC: the binding signal is 1.15 fold enrichment (6-mer frequency, TF over GST control).
Same read-out and setting: next, TCTACG: 1.36 fold enrichment (6-mer frequency, TF over GST control); AATAGG: 1.27 fold enrichment (6-mer frequency, TF over GST control); TCCATC: 1.2 fold enrichment (6-mer frequency, TF over GST control).
Same read-out and setting: next, ATTAAC: 1.24 fold enrichment (6-mer frequency, TF over GST control); CCCACT: 1.28 fold enrichment (6-mer frequency, TF over GST control).
Take ACACAT: the binding signal was 1.27 fold enrichment (6-mer frequency, TF over GST control).
Regarding ACGACA, the binding signal is 1.05 fold enrichment (6-mer frequency, TF over GST control).

The target of the next assay is T2, ELF5 (Homo sapiens, UniProt Q9UKW6-2 1-255).
T2 sequence: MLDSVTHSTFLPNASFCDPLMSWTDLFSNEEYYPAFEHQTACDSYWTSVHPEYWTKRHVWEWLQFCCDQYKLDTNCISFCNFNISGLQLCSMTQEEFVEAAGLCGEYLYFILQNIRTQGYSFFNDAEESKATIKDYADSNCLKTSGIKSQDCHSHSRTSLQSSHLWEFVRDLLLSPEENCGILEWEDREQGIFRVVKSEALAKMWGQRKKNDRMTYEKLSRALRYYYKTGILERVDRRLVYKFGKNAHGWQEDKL
Described as above. The settings on record: protein: recombinant; tags: N-terminal GST; dsDNA, one strand shown. The procedure, abridged:
as §1
Consider ATGATC, for which the binding signal is 1.22 fold enrichment (6-mer frequency, TF over GST control).
For ACACTG, the binding signal was 1.05 fold enrichment (6-mer frequency, TF over GST control).
The same measure, in the same setting: next, CCTGTG: 1.06 fold enrichment (6-mer frequency, TF over GST control); CTGGTC: 1.17 fold enrichment (6-mer frequency, TF over GST control); TTTATT: 1.24 fold enrichment (6-mer frequency, TF over GST control).
On the same count and under the same terms, next, TACAAA: 1.13 fold enrichment (6-mer frequency, TF over GST control); CCTGCA: 1.3 fold enrichment (6-mer frequency, TF over GST control).
As for ACTGCC, the binding signal is 1.43 fold enrichment (6-mer frequency, TF over GST control).
ATAATT: the binding signal was 1.31 fold enrichment (6-mer frequency, TF over GST control).
Take CCTCGG: the binding signal was 1.2 fold enrichment (6-mer frequency, TF over GST control).
On the same count and under the same terms, next, TTAATC: 1.18 fold enrichment (6-mer frequency, TF over GST control); CTGTTG: 1.09 fold enrichment (6-mer frequency, TF over GST control).
The same measure, in the same setting: next, ACATAC: 1.14 fold enrichment (6-mer frequency, TF over GST control); GTTCCG: 2.5 fold enrichment (6-mer frequency, TF over GST control); ATTGCC: 1.22 fold enrichment (6-mer frequency, TF over GST control).
Same read-out and setting: next, CGTTCC: 1.65 fold enrichment (6-mer frequency, TF over GST control).
Regarding GCTATG, the binding signal is 1.14 fold enrichment (6-mer frequency, TF over GST control).
The same measure, in the same setting: next, GGATGT: 1.87 fold enrichment (6-mer frequency, TF over GST control); TGTCTC: 1.26 fold enrichment (6-mer frequency, TF over GST control).
Same read-out and setting: next, CGCTCC: 1.23 fold enrichment (6-mer frequency, TF over GST control).
As for GCTGTA, the binding signal was 1.07 fold enrichment (6-mer frequency, TF over GST control).
Same read-out and setting: next, TGCCTG: 1.27 fold enrichment (6-mer frequency, TF over GST control); CCGGCA: 1.51 fold enrichment (6-mer frequency, TF over GST control).
The same measure, in the same setting: next, ACCTTC: 2.19 fold enrichment (6-mer frequency, TF over GST control).
On the same count and under the same terms, next, TGATCC: 1.35 fold enrichment (6-mer frequency, TF over GST control); CCGACG: 1.28 fold enrichment (6-mer frequency, TF over GST control).
With TGCCTT, the binding signal was 1.39 fold enrichment (6-mer frequency, TF over GST control).
The same measure, in the same setting: next, AGATGA: 1.05 fold enrichment (6-mer frequency, TF over GST control); ACTTGG: 1.16 fold enrichment (6-mer frequency, TF over GST control).
Still for that read-out and setting: next, CCACGA: 1.01 fold enrichment (6-mer frequency, TF over GST control).
With ACTCCA, the binding signal is 1.14 fold enrichment (6-mer frequency, TF over GST control).
On the same count and under the same terms, next, CAACCC: 1.2 fold enrichment (6-mer frequency, TF over GST control); TCTACG: 1.35 fold enrichment (6-mer frequency, TF over GST control); AATAGG: 1.19 fold enrichment (6-mer frequency, TF over GST control).
Consider TCCATC, for which the binding signal was 1.17 fold enrichment (6-mer frequency, TF over GST control).
Same read-out and setting: next, ATTAAC: 1.23 fold enrichment (6-mer frequency, TF over GST control); CCCACT: 1.31 fold enrichment (6-mer frequency, TF over GST control).
Turning to ACACAT, the binding signal was 1.23 fold enrichment (6-mer frequency, TF over GST control).
On the same count and under the same terms, next, ACGACA: 1.18 fold enrichment (6-mer frequency, TF over GST control).
